# Inconclusive results are not listed. Unmarked numbers belong to inactive results. Calls come from the whole dose curve; as a rule, active = well fitted inhibition curve with a large enough effect; inconclusive = small, poorly fitted or top-dose-only effect; inactive = flat fitted curve, though single readings scatter.
# Tested on: NAD(P)H diaphorase (Clostridium kluyveri)
# Test: Diaphorse counterscreen qHTS: Assay Interference Panel against the NCATS CANVASS Library (AID 1347362); note: 0% is about no effect
# Conditions: Diaphorase enzyme, resazurin to resorufin fluorescence; series mostly up to 57.5 µM; activity change, negative = inhibition: at the top concentration
# Excerpt: Natural products and their derivatives continue to be wellsprings of nascent therapeutic potential. However, many laboratories have limited resources for biological evaluation, leaving their previously isolated or synthesized compounds largely or completely untested. To address this issue, the Canvass library of natural products was assembled (https://tripod.nih.gov/canvass), in collaboration with academic and industry researchers, for quantitative high-throughput screening (qHTS) across a diverse set of cell-based and biochemical assays. The pure (>85% purity by liquid chromatography/mass spectrometry [LC/MS]) Canvass library of 346 natural products were submitted by 45 academic laboratories and companies around the world. We collected pure natural products to circumvent deconvolution and structure elucidation due to time and resource limitations. The library was formatted into 1536-well plates and evaluated in 50 qHTS (in an 11-pnt concentration series) bioassays with broad scope of disease-relevant mechanisms. The resulting data set from 50 different assays was then systematically analyzed to identify overall trends and specific natural products with interesting biological activities. Reported herein are the results of each individual qHTS and their corresponding assay protocol. This assay determines potential interactions with a common fluorescent coupling enzyme, NAD(P)H-Diaphorase, to identify possible false positives in future assays. The assay measures the conversion of resazurin to fluorescent resorufin, to identify compounds that inhibit the activity of diaphorase. National Center for Advancing Translational Sciences (NCATS), Rockville, MD National Institute of Health (NIH), Bethesda, Maryland
# Assay Interference counterscreen protocol 1. In a 1536 well, black solid bottom, medium binding plates (Corning 7494), 3 uL of diaphorase from Clostridium kluyveri in PBS + 0.01% Tween-20 was dispensed into columns 2 to 48, rows 1 to 32 using the Bioraptr dispenser. PBS-T solution was dispensed in column 1, rows 1 to 32 for control purposes. 2. Compounds were pin transferred (~23 nL volume) via Wako Pin-tool (Wako Automation, Richmond VA) equipped with a 1536 pin head. The assay plates were treated with compounds in a concentration series with a final concentration range of 0.2 nM to 128 uM. 3. PTC was used as a control (25 uM, n = 32, column 2, row 1-32) at a final concentration of 114.5 nM and was pin transferred via Wako Pin-tool equipped with a 1536 pin head. 4. The assay plates were incubated in the dark for 15 minutes at room temperature. 5. One microliter of 4x detection reagent (40 uM Resazurin + 40 uM NADH in PBS-T) was then added to the assay plates (column 1-48, rows 1-32) for a final assay volume of 4 uL. 6. The assay plates were further incubated in the dark for 5 minutes at room temperature. 7. Fluorescence signal was acquired via the ViewLux plate reader (PerkinElmer) using an excitation filter 525/20, emission filter 598/25; 1000 light energy, 2 second exposure, 2x binning settings.
row,SMILES,"activity change, negative = inhibition"
1,c1ccc2c3c([nH]c2c1)CNCC3,-13.5%
2,CN1C(=O)[C@]23CC4C(C)(C)[C@@]5(C[C@@]41CN2CC[C@@]3(C)O)C(=O)Nc1c5ccc2c1OC=CC(C)(C)O2 (stereo not given in full),-8%
3,CNCCc1ccccc1,-6.6%
4,CO[C@@H](/C=C/CC/C=C/C(=O)O)[C@@H](O)[C@H](C)[C@@H](O)/C(C)=C/[C@H](C)C(=O)CCCC1CC(=O)NC(=O)C1,-9.52%
5,CCN1C[C@]2(C)CC[C@H](O)[C@]34C1C(C[C@H]23)[C@@]12CC[C@H](CC14)[C@](O)(COC(=O)c1ccc(OC)c(OC)c1)[C@H]2O (stereo not given in full),-18.6%
6,CC1=CC(=O)C2=C(C)C[C@H](O)[C@@H]3[C@H](OC(=O)[C@@H]3C)[C@@H]12,-1.04%
7,CN(C)Cc1c[nH]c2ccccc12,-2.13%
8,C=C1[C@@H](C)[C@H]2[C@H](Cc3ccccc3)NC(=O)[C@]23OC(=O)/C=C/[C@H](O)CCC[C@@H](C)C/C=C/[C@H]3[C@@H]1O,-1.82%
9,CCCC[C@@H]1CC[C@H]2CCCC(CCC)N12 (stereo not given in full),-21.6%
10,CC1=CC2CC[C@@H]3[C@@H](C)C[C@H](C)[C@@H](C1)N23 (stereo not given in full),5.7%
11,CC[N@@+]1([O-])C[C@]2(C)CC[C@@H](O)[C@@]34C5C[C@H]6CC[C@@]5(C(C[C@H]23)C41)[C@H](O)[C@@]6(O)CO (stereo not given in full),-2.27%
12,COc1ccc(C23Oc4cc(OC)cc(OC)c4[C@](O)([C@H](c4ccccc4)C2C(=O)NCCCCNC(=O)c2ccccc2)[C@@H]3O)cc1 (stereo not given in full),-6.54%
13,COc1ccc2c3c([nH]c2c1)C(C)=NCC3,3.43%
14,CCC[C@H]1CC[C@H]2[C@H](C)CCC[C@H]2N1,3.79%
15,COC(=O)C1=C2Nc3ccccc3[C@@]23CCN2CC(C(C)=O)C1C[C@H]23 (stereo not given in full),-1.85%
16,C[C@]12CC(O)C3[C@@H](CCC4C[C@@H](O)CC[C@@]43CO)[C@@]1(O)CCC2C1=CC(=O)OC1 (stereo not given in full),-5.53%
17,CCCCC[C@@H]1OC(=O)[C@@H](C)N(C)C(=O)[C@H](CCCCC)OC(=O)C(C)N(C)C(=O)[C@H](CCCCC)OC(=O)[C@@H](C)N(C)C(=O)[C@H](CCCCC)OC(=O)C(C)N(C)C1=O (stereo not given in full),-17%
18,CC[C@@H]1CN2CC[C@@]3(O)C(=Nc4cccc(OC)c43)[C@@H]2C[C@@H]1/C(=C\OC)C(=O)OC,-7.44%
19,CNCCc1c[nH]c2ccccc12,-18.8%
20,CNCCc1ccc(O)cc1,-6.02%
21,CCN1C[C@]2(C)CC[C@@H](O)[C@]34C1[C@H](C[C@H]23)C12CCC(CC14)[C@](O)(CO)[C@H]2O (stereo not given in full),-12.4%
22,CC=C1CN(C=O)[C@H]2C[C@@H]1[C@@H](C(=O)OC)[C@@]13CCOC21Nc1ccccc13 (stereo not given in full),-14.4%
23,C/C=C1/CN2CC[C@]34C(=Nc5ccccc53)[C@@H]2C[C@@H]1[C@H]4C(=O)OC,0.824% [at 114 µM]
24,CO[C@@H](/C=C/CC/C=C/C(=O)O)[C@@H](O)[C@H](C)/C=C(\C)[C@@H](O)[C@H](C)C(=O)CCCC1CC(=O)NC(=O)C1,-15%
25,CCC(=O)CCCCC[C@@H]1NC(=O)[C@H]2CCCCN2C(=O)[C@H]([C@@H](C)CC)NC(=O)[C@H](Cc2cn(OC)c3ccccc23)NC1=O,-11.2%
26,NCCc1ccccc1,-9.02%
27,CC(=O)N[C@H]1CCN2CCC[C@H]12,-13.3% [at 128 µM]
28,O=C(c1ccccc1O)c1[nH]c(Cl)c(Cl)c1-n1c(C(=O)c2ccccc2O)cc(Cl)c1Cl,-18.5%
29,CO[C@H](c1ccccc1)[C@H]1NC(=O)C(C)NC(=O)C(C[C@@H](C)CO)N(C)C(=O)[C@@H](C(O)c2cn(C(C)(C)C3CO3)c3ccccc23)NC(=O)C(C(C)C=C(C)C)NC(=O)C(CC(C)C)N(C)C(=O)C(C(C)C)NC1=O (stereo not given in full),-16.7% [at 34.3 µM]
30,C[C@@H]1CC[C@@H](c2ccoc2)N2C[C@@]3(CC[C@@H]12)CS[C@@]1(CC[C@H]2[C@H](C)CC[C@@H](c4ccoc4)N2[C@@H]1O)C3,-19.6%

# — PubChem BioAssay (NCATS)
